Screening data deposited in PubChem BioAssay by Fisher Drug Discovery Resource Center.
Compounds with a hit are over-represented: about 0.28% of the library has one in this group of screens.
hcGAS inh = human cGAS inhibition; Q8N884; recombinant h-cGAS, ATP depletion, Kinase-Glo luminescence; inhibition, % at 12.5 µM; actives 0.081% (n = 290,000); AID 1259398;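 also: 0% = vehicle reaction and 100% = reaction without DNA for no activity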
Target sequence (Q8N884 whole entry, looked up): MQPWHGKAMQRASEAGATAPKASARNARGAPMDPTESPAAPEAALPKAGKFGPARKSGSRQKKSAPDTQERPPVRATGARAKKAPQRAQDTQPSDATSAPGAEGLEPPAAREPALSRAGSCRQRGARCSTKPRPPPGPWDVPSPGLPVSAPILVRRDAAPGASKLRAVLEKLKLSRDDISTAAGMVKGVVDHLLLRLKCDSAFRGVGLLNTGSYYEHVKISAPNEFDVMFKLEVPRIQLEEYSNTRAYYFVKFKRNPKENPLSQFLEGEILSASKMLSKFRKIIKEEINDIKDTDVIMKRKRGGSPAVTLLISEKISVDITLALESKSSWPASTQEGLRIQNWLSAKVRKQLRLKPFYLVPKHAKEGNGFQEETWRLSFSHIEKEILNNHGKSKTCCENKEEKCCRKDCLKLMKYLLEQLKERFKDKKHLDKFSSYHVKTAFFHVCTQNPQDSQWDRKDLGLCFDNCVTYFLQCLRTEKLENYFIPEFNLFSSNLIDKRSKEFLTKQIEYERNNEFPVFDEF
mcGAS inh = inhibitors of mouse cGAS; recombinant cGAS, Kinase-Glo ATP depletion luminescence; inhibition, % at 12.5 µM; actives 0.15% (n = 160,000); Q8C6L5; AID 1259399;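 also: 0% = negative control wells and 100% = reference inhibitor with no enzyme activity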
NPYLR7 agonist = activates Aedes aegypti NPYLR7 receptor; HEK293T NPYLR7/Galpha15, GCaMP6s calcium fluorescence; activation, % at 10 µM; actives 0.15% (n = 270,000); in the data active = activation above about 40%;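 also: 0% = vehicle and 100% = reference agonist at the receptor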
The depositor's hits bear a star; · = not tested or not shown. Rule as the data show it, unless noted: active = inhibition above about 40%; inactive = the rest.

SMILES	hcGAS inh	mcGAS inh	NPYLR7 agonist
COCCCNCc1nc2sc3c(c2c(=O)[nH]1)CCN(Cc1ccccc1)C3	3.8	2.7	-4.1
CCOCCCN1C(=O)C(=Cc2ccccc2O)NC1=S	0.8	·	119.6*
CSc1nnc2c(n1)OC(c1cc(Br)c(OC(=O)c3ccc([N+](=O)[O-])cc3)c(Br)c1)Nc1ccccc1-2 (stereo unspecified)	6.4	41.7*	6.5
CCOC(=O)c1c(C)nn(-c2ccc(C(=O)N3CCC[C@H]3C(=O)OCc3ccccc3)cc2)c1C	-1.3	-2.2	4.1
CNC[C@@H](O)c1ccc(O)c(O)c1	-2.6	·	54.5*
CCNC(=O)Nc1ccc(-c2nc3cc(Cl)ccc3o2)cc1	-2.4	-0.1	2.1
CC(CC(=O)c1ccccc1F)C(=O)NCc1cnc(N(C)C)n1C (stereo unspecified)	10.6	·	-2.9
N#CC(=Cc1ccccc1I)c1ccccn1	-4.4	-3.8	-0.7
c1ccc(OCc2noc(-c3ccc(N4CCCCO4)nc3)n2)cc1	-5.8	·	24.3
Cc1nn2c(=O)[nH]c(SCC(N)=O)nc2c1-c1ccccc1	54.9*	0.4	15.6
O=C(c1csnn1)N1CCc2[nH]nc(-c3ccc(-c4ccccc4)cc3)c2C1	-5.8	·	16.9
O=C1/C(=C/c2ccc3c(c2)OCO3)Oc2c1ccc1c2CN(CC2CCCO2)CO1 (stereo unspecified)	-6.0	-6.9	83.3*
COCCOc1ccc(NS(=O)(=O)c2cn(C)c(Cl)n2)cn1	-9.2	·	99.0*
COc1ccc(C(=O)N2CCN(C(C(=O)Nc3cc(OC)cc(OC)c3)C3CCCC3)CC2)cc1 (stereo unspecified)	-7.7	-5.6	-0.8
Cc1cc(S(=O)(=O)N(C)C2CCN(C(C)C)CC2)ccc1Br	-7.7	·	1.3
CC1=NN(CC(=O)c2ccccc2)c2nc3c(c(=O)n(C)c(=O)n3C)n2C1C (stereo unspecified)	2.5	·	4.8
c1cc2c(cc1N1CCC(N3CCOC4(CNCCOC4)C3)CC1)CCC2 (stereo unspecified)	-6.3	-12.0	8.2
CN(CC1COc2ccccc2O1)C(=O)CN1C(=O)c2ccccc2S1(=O)=O (stereo unspecified)	-6.5	·	2.5
COc1cc(-c2nc(CN(CCO)Cc3cccs3)c(C)o2)ccc1F	-4.1	·	-3.0
CCCC(=O)NC(c1cccc([N+](=O)[O-])c1)c1ccc2cccnc2c1O (stereo unspecified)	-2.3	·	-0.3
Fc1ccc(-n2cc(CNCCN3CCOCC3)c(-c3ccccc3Cl)n2)cc1	-7.4	·	5.2
Cc1cc(C)nc(SCc2cc(=O)c(OC(=O)Cc3ccccc3)co2)n1	2.7	86.9*	-13.5
O=C(Cc1cccs1)NCCOc1ccc(-c2ccco2)nn1	-5.9	-1.9	-0.8
c1ccc2c(-c3cc(NC4CCNCC4)nc4[nH]ccc34)n[nH]c2c1	18.7	-10.9	23.7
CC(C)c1ccc(S(=O)(=O)N2CCN(C34CC5CC(CC(C5)C3)C4)CC2)cc1	-4.8	-3.2	·
SMILES	hcGAS inh	mcGAS inh	NPYLR7 agonist
Cc1ccnc(SCc2cc(=O)c(OC(=O)Cc3ccc(F)cc3)co2)n1	4.6	40.1*	-15.6
N#CN(CCOC(=O)c1ccccc1)C(=O)c1ccccc1	2.0	·	-5.7
Cc1cc(C)cc(-c2nc3cc(C)ccn3c2NC(=O)CCl)c1	-6.2	42.3*	-10.4
Cc1ncc(CNC(=O)N2CCC(C(C)C)CC2)s1	-3.7	·	1.7
COc1ccc(Cl)cc1Nc1nnc(-c2cc3c(ccc4ccccc43)oc2=O)s1	-6.4	-4.6	58.5*
CCN(CC)c1onc(-c2ccccc2)c1CN(Cc1ccco1)C(=O)Nc1ccc(C)cc1	-3.2	-4.1	10.5
CCOC(=O)N1CCN(/C=C(\C#N)c2nc3ccccc3s2)CC1	1.3	-1.1	-9.5
COc1ccc2c(c1)CCC(=Cc1cc(Br)ccc1OC)C2=O	-2.1	-4.7	-1.2
COc1cc(C2Nc3ccccc3-c3nnc(SC)nc3O2)cc(Br)c1OC (stereo unspecified)	-8.8	-2.5	-1.3
COc1ccc(C(=O)N(Cc2ccccc2)C2CCC(NC(=O)C3CCN(C(=O)c4ccc(Cl)cc4)CC3)CC2)cc1 (stereo unspecified)	-5.6	-8.1	3.0
CCNC(=O)C1(C)CCCCN1Cc1ccc(C(=O)OCC)cc1 (stereo unspecified)	-9.3	·	3.9
Cc1ccc(NC(=O)C(C)NCc2ccccc2-n2cccn2)cc1 (stereo unspecified)	-3.3	-1.7	3.0
COc1cc(OC)cc(C(=O)N2CCN(C(C(=O)Nc3ccc(NC(C)=O)cc3)C3CCCC3)CC2)c1 (stereo unspecified)	-5.7	-5.3	59.6*
COc1ccc(NC(=O)C2C=CCN2)cc1NC(=O)c1ccco1 (stereo unspecified)	-5.6	-18.3	64.3*
N#CC1C(=N)Oc2cc(O)ccc2C1c1ccncc1 (stereo unspecified)	-7.9	-1.4	85.0*
COc1ccc(-c2[nH]n(-c3nc4ccccc4s3)c(=O)c2C=NCCN2CCOCC2)cc1	-2.8	·	-3.4
CCCCN1C(=O)C(=Cc2cccnc2)NC1=S	-6.3	·	5.6
